Source: PubChem BioAssay AID602366 (National Center for Advancing Translational Sciences (NCATS), 2012)
Records with an inconclusive call do not appear. Calls of active or inactive are those of the source. The call rests on the fitted dose curve; in most records, active means well fitted inhibition curve with a large enough effect; inconclusive means small, poorly fitted or top-dose-only effect; inactive means flat fitted curve, though single readings scatter.

Assay: qHTS Assay for Inhibitors of Bacillus subtilis Sfp phosphopantetheinyl transferase (PPTase): SAR in B subtilis HM489
Settings: B. subtilis HM489 whole-cell Sfp-dependent phenotype; series mostly up to 114 µM; activity, negative = inhibition: at the top concentration
From the text: The covalent attachment of a phosphopantetheinyl (4'-PP) arm to a variety of synthases and other proteins is a key posttranslational protein modification. The 4'-PP is installed on the proteins post-translationally from coenzyme A (CoA) on a conserved serine residue by action of phosphopantetheinyl transferase (PPTase) enzymes. Phosphopantetheinylation is essential for synthase activity, and removal of the PPTase gene precludes natural product synthesis in microorganisms, or in the case of fatty acid biosynthesis, renders the organism unviable. PPTase enzymes belong to a distinct structural superfamily. Within bacteria, these enzymes are grouped into two classes based upon primary structure, the AcpS-Type and Sfp-Type PPTases.
Sfp-type PPTases, corresponding to an activator of surfactin production in Bacillus subtilis, are responsible for modifying type I polyketide and nonribosomal peptide synthases of prokaryotes. Sfp-type PPTases are responsible for the activation of a variety of pathogen-associated virulence factors. Among these compounds are toxins such as mycolactone from Mycobacterium ulcerans, siderophores such as vibriobactin from Vibrio cholerae or mycobactin from Mycobacterium tuberculosis, as well as the mycolic acids which form the waxy cell wall of Mycobacteria. The biosyntheses of these natural products are considered attractive targets for drug design.
In search of small molecule Sfp-PPTase inhibitors, a fluorescence quenching assay was developed for detection of Bacillus subtilis Sfp-PPTase enzymatic activity in a miniaturized high-throughput format. The consensus ybbr acceptor peptide […] was N-terminally labeled with Black Hole Quencher-2 (BHQ-2) and used in combination with rhodamine-labeled coenzyme A as a co-substrate.
Phosphopantetheinyl transfer is a process essential to cellular viability and maintenance. Cellular permeable and stable compounds acting as PPTase inhibitors are anticipated to be antimicrobial agents in organisms with complimenting genotypes. […] This experiment evaluated a series of test compounds for antimicrobial activity with B. subtilis HM489 (genotype: acpS- and sfp+), a strain that contains a targeted lesion in the acpS locus and thus requires a functional Sfp gene product for viability. [Mootz HD, 2001] This strain is expected to be sensitized to cell-permeable Sfp inhibitors.
NIH Chemical Genomics Center [NCGC]
NIH Molecular Libraries Probe Centers Network [MLPCN]
Assay Submitter (PI): Michale Burkart, University of California, San Diego
Bacillus subtilis HM489 is maintained on lysogeny broth (LB) solidified by the addition of 1.5% w/v agar. Single colonies were used to LB medium (2 mL) and shaken overnight at 30 deg C. In the morning, this culture (100 uL) was used to seed a fresh LB medium (10 mL) and was shaken at 30 deg C until the culture OD600 reached 0.5. This culture was diluted 1:100 in fresh LB medium to provide the inoculum below.
Bacterial susceptibility.
LB medium (2 uL) is dispensed into wells of a sterile white 1536-well plate. Test compounds (23 nL) prepared as serial dilutions in DMSO are added to the plate by pintool transfer. Innoculum (2 uL) is added; the plates are covered with a vented Kalypsys assay lid and incubated at 30 deg C. After 5 h, Bac-Titer Glo (4 uL; Promega Corp, Madison, WI) is added to the plates. They are incubated 10 minutes at room temperature and then the luminescence detected in a ViewLux multimodal plate reader.

activity, negative = inhibition, inactive:
Cc1cc(C)nc(NC(=S)N2CCN(c3ncccc3C#N)CC2)c1 -15.5%
COc1cccc(NC(=S)N2CCN(c3ccc(Cl)c(Cl)c3)CC2)n1 -17.5%
Cc1ccnc(NC(=S)N2CCCc3ccc(C(F)(F)F)cc32)c1 -19.8%

Potency, active:
Cc1ccnc(NC(=S)N2CC3CN(c4ncc(C(F)(F)F)cc4Cl)CC3C2)c1 (centres undefined) 11.8 µM
Cc1ccnc(NC(=S)N2CCN(c3cc(C(F)(F)F)cc(C(F)(F)F)c3)CC2)c1 11.8 µM
COc1ccnc(NC(=S)N2CCN(c3cccc(Cl)c3Cl)CC2)c1 8.35 µM
Cc1ccnc(NC(=S)N2CCCN(c3cccc(C(F)(F)F)c3)CC2)c1 4.18 µM
Cc1ccnc(NC(=S)Nc2cccc(C(F)(F)F)c2)c1 10.5 µM
Cc1ccnc(NC(=S)N2CCN(c3cccc(C(F)(F)F)c3)CC2)c1 10.5 µM
Cc1ccnc(NC(=S)N[C@@H]2CCN(c3cccc(C(F)(F)F)c3)C2)c1 29.6 µM
Cc1ccnc(NC(=S)N2CC3CN(c4cccc(C(F)(F)F)c4)CC3C2)c1 (centres undefined) 5.27 µM
Cc1cc(C)nc(NC(=S)N2CCN(c3ccc(Cl)cc3Cl)CC2)c1 29.6 µM
Cc1ccnc(NC(=S)N2CCN(c3cccc(N(C)C)c3)CC2)c1 46.9 µM
Cc1cc(C)nc(NC(=S)N2CCN(c3ccc([N+](=O)[O-])cc3Cl)CC2)c1 18.7 µM
Cc1cc(C)nc(NC(=S)N2CC3CN(c4ccc(Cl)cc4C(F)(F)F)CC3C2)c1 (centres undefined) 9.37 µM
COc1ccnc(NC(=S)N2CCN(c3ncc(C(F)(F)F)cc3Cl)CC2)c1 6.63 µM
Cc1cc(C)nc(NC(=S)N2CCN(c3ccc(F)c(F)c3F)CC2)c1 21 µM
S=C(Nc1cc(Cl)ccn1)N1CCN(c2cccc(Cl)c2Cl)CC1 8.35 µM
CSC(Cc1ccc(Cl)cc1)C(=O)Nc1ccc(Cl)cc1C(=O)O (centres undefined) 26.4 µM
Cc1cc(C)nc(NC(=S)N2CCN(c3ccc(Cl)c(Cl)c3)CC2)c1 26.4 µM
FC(F)(F)c1cccc(N2CCN(C(=S)Nc3cc(C(F)(F)F)ccn3)CC2)c1 10.5 µM
FC(F)(F)c1cc(N2CCN(C(=S)Nc3cc(Cl)ccn3)CC2)cc(C(F)(F)F)c1 4.18 µM
COc1ccnc(NC(=S)N2CCN(c3ccc(Cl)cc3Cl)CC2)c1 10.5 µM
Cc1cc(C)nc(NC(=S)N2CCN(c3cc(Br)cc(C(F)(F)F)c3)CC2)c1 4.69 µM
